The whole screen tested about 5,500 compounds, of which about 2,000 (36%) were called active. Not shown: some 18% with an inconclusive outcome. No stated cut-off is given here; in the data, active means normalized growth mostly below about 0.91 (no sharp cut-off); inconclusive means no clear call, values can overlap the other calls; inactive means mostly above about 0.92. This is one part of the list.
Assay: chemical genetic growth profiling, strain panel (AID 1159580);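 further: tested at 20 µM; growth read once vehicle control cultures reached saturation at 30 °C; 1 = growth at the plate median or of vehicle wells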
Details: S. cerevisiae deletion strains, growth OD
[1] = locus YGR078C, strain PAC10, stronger effect = lower value
[2] = locus YJR075W, strain HOC1, stronger effect = lower value
[3] = locus YNL128W, strain TEP1, stronger effect = lower value
[4] = locus YNL153C, strain GIM3, stronger effect = lower value
[5] = locus YNL322C, strain KRE1, stronger effect = lower value
[6] = locus YPL055C, strain LGE1, stronger effect = lower value

Measured: normalized growth

CN(C)C(=O)N=NC(=O)N(C)C
inactive: locus YAL040C, strain CLN3, stronger effect = lower value 0.985 | locus YCL061C, strain MRC1 (second series), stronger effect = lower value 0.994 | locus YDR363W, strain ESC2, stronger effect = lower value 1.04 | locus YER002W, strain NOP16, stronger effect = lower value 1.03 | [1] 0.99 | [2] 1.02 | [3] 0.983 | [4] 0.968 | locus YNL175C, strain NOP13, stronger effect = lower value 0.996 | locus YNL197C, strain WHI3, stronger effect = lower value 0.984 | locus YNL224C, strain SQS1, stronger effect = lower value 1.01 | [5] 1.02 | locus YOR083W, strain WHI5 (second series), stronger effect = lower value 0.968 | [6] 1.06

O=C1CC2(CCCC2)C(=O)N1CCNc1nccc(C(F)(F)F)n1
inactive: locus YAL013W, strain DEP1, stronger effect = lower value 1.01 | locus YBR229C, strain ROT2, stronger effect = lower value 0.991 | locus YCL061C, strain MRC1, stronger effect = lower value 0.977 | locus YDL101C, strain DUN1, stronger effect = lower value 0.985 | locus YDR150W, strain NUM1, stronger effect = lower value 1.05 | locus YEL061C, strain CIN8, stronger effect = lower value 1.01 | [1] 0.982 | locus YHR030C, strain SLT2, stronger effect = lower value 0.994 | locus YHR087W, strain rtc3, stronger effect = lower value 1.03 | locus YJL187C, strain SWE1, stronger effect = lower value 0.995 | locus YJR043C, strain POL32, stronger effect = lower value 0.999 | [2] 0.97 | locus YKL190W, strain CNB1, stronger effect = lower value 0.984 | locus YLR039C, strain RIC1, stronger effect = lower value 0.935 | locus YLR058C, strain SHM2 (second series), stronger effect = lower value 0.975 | locus YLR085C, strain ARP6, stronger effect = lower value 0.999 | locus YLR262C, strain YPT6, stronger effect = lower value 0.972 | locus YML094W, strain GIM5, stronger effect = lower value 1 | locus YMR219W, strain ESC1, stronger effect = lower value 0.997 | locus YMR263W, strain SAP30, stronger effect = lower value 1.01 | [3] 0.989 | [4] 1.01 | locus YNL298W, strain CLA4 (second series), stronger effect = lower value 0.964 | [5] 0.993 | locus YNR030W, strain Alg12, stronger effect = lower value 0.986 | [6] 1.03 | locus YPL241C, strain CIN2, stronger effect = lower value 1 | locus YPR135W, strain CTF4, stronger effect = lower value 0.941
